HGIII-sPLA2 inh: Blocks human group III sPLA2 activity. inhibition, % at 12.2 µM. QFRET BODIPY PC-A2 liposome hydrolysis, fluorescence. Q9NZ20. actives 0.56% (n = 370,000);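 active = inhibition above mean plus 3 SD of compounds lying within the high and low control bounds, cut at about 19% in these data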;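 also: 0% = median of test compound wells and 100% = no enzyme DMSO wells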
CR mimetic SO: lowers age-related superoxide in aged yeast cells; superoxide response (% of plate mean), % at 10 µM; actives 0.18% (n = 330,000); AID 2690; S. cerevisiae aged cells, superoxide DHE fluorescence; hits give low values;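 active = superoxide response under a set limit, about three screen SD below normal, cut at about 65% in these data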;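 also: yeast aged for seven days with compound at 30 °C before DHE staining; 100% = average MFI of all compound-treated wells on the plate with controls excluded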
PLCb3 inh: inhibitors of human phospholipase C beta3. Purified PLC-beta3, fluorogenic substrate, fluorescence. inhibition, % at 12.2 µM. actives 0.18% (n = 370,000). AID 720704;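 also: 0% = median of compound wells on plate and 100% = full blocker control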
PLC-gamma1 inh: PLC-gamma1 (human) inhibition, primary screen. P19174. purified PLC-gamma1, fluorogenic substrate, fluorescence. inhibition, % at 12.2 µM. actives 0.84% (n = 370,000). AID 720700; in the data active = inhibition above about 9.5%
AHR act: activates the human aryl hydrocarbon receptor; P35869; activation, % at 5 µM; actives 2.5% (n = 320,000); AHR-responsive luciferase reporter cells, luminescence; in the data active = activation above about 47%;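 also: 0% = vehicle wells and 100% = reference agonist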
Target sequence (P35869 whole entry, looked up): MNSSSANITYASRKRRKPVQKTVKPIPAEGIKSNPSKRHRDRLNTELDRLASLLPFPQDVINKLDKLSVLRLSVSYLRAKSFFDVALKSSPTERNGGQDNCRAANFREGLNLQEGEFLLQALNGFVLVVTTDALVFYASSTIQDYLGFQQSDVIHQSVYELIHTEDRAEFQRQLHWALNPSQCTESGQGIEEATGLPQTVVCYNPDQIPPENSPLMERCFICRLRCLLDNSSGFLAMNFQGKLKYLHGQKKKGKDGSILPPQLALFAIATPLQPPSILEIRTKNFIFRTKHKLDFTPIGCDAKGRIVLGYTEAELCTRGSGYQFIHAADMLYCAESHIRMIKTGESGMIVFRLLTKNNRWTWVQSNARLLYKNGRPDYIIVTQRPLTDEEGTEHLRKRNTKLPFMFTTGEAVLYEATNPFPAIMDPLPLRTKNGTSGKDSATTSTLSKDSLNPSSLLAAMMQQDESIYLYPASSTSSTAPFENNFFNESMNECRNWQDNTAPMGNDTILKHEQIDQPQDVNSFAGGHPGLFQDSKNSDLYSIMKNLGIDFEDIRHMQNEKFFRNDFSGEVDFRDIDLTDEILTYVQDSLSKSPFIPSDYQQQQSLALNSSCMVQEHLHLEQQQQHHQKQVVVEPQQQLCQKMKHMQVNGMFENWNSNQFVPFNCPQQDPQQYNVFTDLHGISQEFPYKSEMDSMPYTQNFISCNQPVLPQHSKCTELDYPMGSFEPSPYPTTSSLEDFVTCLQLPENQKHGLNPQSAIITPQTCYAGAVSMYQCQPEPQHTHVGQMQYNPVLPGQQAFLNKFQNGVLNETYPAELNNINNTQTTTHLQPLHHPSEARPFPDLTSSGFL
HIF activator: HIF pathway transcriptional activation; U2OS HRE-luciferase reporter, luminescence; normalized: DMSO 0%, desferrioxamine 100%; AID 1910; actives 0.32% (n = 300,000); activation, % at 7.5 µM (by protocol);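 active = mean activation of at least 10% of the iron chelator positive control signal, with at least half of replicates also reaching 10%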
PLCg1 ctr: counter-screen for PLC-beta3 inhibitors: inhibitors of human PLC-gamma1; purified PLC-gamma1, fluorogenic substrate, fluorescence; shares compounds with PLC-gamma1 inh; AID 743258; actives 3.1% (n = 3,300); inhibition, % at 12.3 µM; in the data active = inhibition above about 9.5%
PLCb3 confirm: confirmation of human PLC-beta3 inhibitors. shares compounds with PLC-gamma1 inh. purified PLC-beta3, fluorogenic substrate fluorescence. inhibition, % at 12.3 µM. actives 1% (n = 3,300)
Numbers without * were called inactive; x = not tested or not shown. Compounds with a hit are over-represented: about 3.9% of the library has one in this group of screens. Rule as the data show it, unless noted: active = inhibition above about 11%; inactive = the rest.

SMILES	HGIII-sPLA2 inh	CR mimetic SO	PLCb3 inh	PLC-gamma1 inh	AHR act	HIF activator	PLCg1 ctr	PLCb3 confirm
COc1cccc(/C=N/Nc2ncnc(Cl)c2N)c1O	11	82	-21	-15	13	-2	x	x
O=C(Nc1ccc2ccccc2c1)N1CCCN(CCOc2ccccc2)CC1	4	100	-35	-16	4	0	x	x
Cc1ccc(Nc2nc(=O)c3cccnc3s2)cc1	-7	134	2	11*	69*	2	-6	-3
O=C(CN1CCc2ccccc2C1)Nc1ccc(F)cc1F	10	104	-2	10*	-2	0	-6	-3
Cc1cc(C)c2c(=O)[nH]n(C3CC(C)N(C)CC3C)c2n1 (stereo not given)	8	104	-2	9.7*	-1	0	2	-5
CCOC(=O)c1ccc(NC(=O)c2nc[nH]c2C(=O)N(CC)CC)cc1	-1	89	5	2	30	0	x	x
O=C(NNC(=O)C12CC3CC(CC(C3)C1)C2)c1cnccn1	0	87	4	11*	3	0	-5	0
O=C(c1c(O)c2ccccc2oc1=O)C1CCC1	3	99	1	6	8	0	x	x
C=CCN(Cc1ccc(Cl)s1)C(=O)c1cc(S(=O)(=O)N2CCOCC2)ccc1F	11	91	-4	-4	3	x	x	x
CN(C)C(=O)c1cn(-c2ccccc2)nc1-c1cc2ccccc2o1	-3	111	2	0	21	0	x	x
C=CCc1ccccc1OCCn1ccnc1	-7	97	-1	-1	12	-23	x	x
O=S(=O)(O)c1ccc(N=NNc2ccc(Br)cc2)cc1	-5	88	-8	9.8*	46	3	-6	-7
O=C(c1ccc(Cl)cc1[N+](=O)[O-])N1CCN(c2ccccn2)CC1	8	69	12*	8	1	0	2	0
CCC(=O)Nc1ccc2c(c1)OC[C@@H](C)N(Cc1ccccc1F)C[C@@H](C)[C@@H](OC)CN(C)C2=O	-3	x	4	0	x	x	x	x
Nn1c(SCC(=O)Nc2ccc(OCc3ccccc3)cc2)nnc1-c1cc(-c2ccc(F)cc2)n[nH]1	2	x	2	1	x	x	x	x
C[C@H]1COc2cccc(F)c2S(=O)(=O)N1C	3	x	-1	0	x	x	x	x
Cc1cc2c(nc1C)CCCN2S(=O)(=O)c1c(C)noc1C	13	x	-8	-3	x	x	x	x
COc1ccc(C(=O)Nc2ccc(C)c(S(=O)(=O)N3CCCCCC3)c2)cc1	-7	113	5	11*	2	0	5	6
O=C(COc1ccc([N+](=O)[O-])cc1)NCc1ccncc1	1	94	0	0	1	0	x	x
Cc1ccc(-n2nnnc2-c2cnc(-c3cccnc3)nc2C(F)(F)F)cc1	10	100	10	10*	-1	-1	-3	-6
Clc1ccc(-c2csc(NCC3CCCO3)n2)cc1 (stereo not given)	-4	x	0	-2	x	x	x	x
Cc1nc2[nH]c(=S)n(C)c(=O)c2nc1C	-1	109	-5	-5	-1	2	x	x
Cc1ccc(C(=O)CSc2nnnn2-c2ccccc2)o1	-52	87	-1	11*	5	1	-5	1
Cc1cccc(C)c1NC(=O)c1csc(COCCO)n1	10	x	4	0	x	x	x	x
O=[N+]([O-])c1ccccc1Nc1ccccc1[N+](=O)[O-]	0	x	4	10*	x	x	2	2
SMILES	HGIII-sPLA2 inh	CR mimetic SO	PLCb3 inh	PLC-gamma1 inh	AHR act	HIF activator	PLCg1 ctr	PLCb3 confirm
CCC(=O)Nc1ccc(NC(=O)C23CC4CC(CC(C4)C2)C3)cn1	3	102	1	0	2	-54	x	x
CCOC(=O)CNC(=O)C1(NC(=O)CNC(=O)OCc2ccccc2)CCCC1	0	x	3	10*	x	x	-6	-6
CC1Cc2ccccc2N1C(=O)Cn1cc([N+](=O)[O-])cn1 (stereo not given)	-2	101	13*	4	7	-1	8	2
Cc1nc(C(=O)N2CCC(n3nccc3NC(=O)Nc3ccccc3Cl)CC2)cs1	5	82	-3	-33	8	0	x	x
CCN1CCN(c2ccc(Nc3ccnc4ccccc34)cc2)CC1	-1	103	-36	-19	8	x	x	x
Cc1cccc(OCC(=O)NCc2ccccc2)c1	3	110	-3	6	7	1	x	x
O=C(CCN1C(=O)C2C3C=CC(C4CC34)C2C1=O)Oc1ccccc1 (stereo not given)	-6	100	-2	1	0	0	x	x
c1ccc2c(c1)OC(CCCN1CCCCC1)c1ccccc1S2 (stereo not given)	-1	95	4	11*	0	0	-4	1
COc1ccc(OC)c(S(=O)(=O)NC(=O)C2(C)CCN2C(=O)CC2CCCC2)c1 (stereo not given)	18	x	4	11*	x	x	-5	-2
CC(O)CNCCCOc1ccc(Cl)cc1C(C)(C)C (stereo not given)	0	105	1	12*	0	-1	-4	3
O=[N+]([O-])c1ccc(Sc2ncccn2)c([N+](=O)[O-])c1	7	103	2	12*	0	1	10*	8
COc1cc(OC)cc(C(=O)NC2CCN(Cc3nnnn3Cc3cccs3)CC2)c1	-2	107	5	12*	4	0	1	-1
O=C(O)c1cccc(-n2cccc2/C=C2/NC(=O)N(c3ccc(Cl)cc3)C2=O)c1	-16	x	-10	22*	x	x	-8	-23
CC(C)(C)OC(=O)N1CCC[C@H]1C(=O)N1CCC[C@H]1C(=O)NCc1ccncc1	6	x	4	12*	x	x	-4	-73
CCOC(=O)c1cnn(-c2nc(-c3ccccc3F)cs2)c1C(F)(F)F	0	101	9	9.8*	2	1	-102	-96
Cc1ccc2nc(NC(=O)c3ccccn3)sc2c1	-4	89	-26	-14	2	-7	x	x
O=C(Cc1ccccc1Cl)NCCN1C(=O)C2C3C=CC(C3)C2C1=O (stereo not given)	16	x	1	9.9*	x	x	0	0
